Experimental data: PubChem BioAssay AID1347142 (National Center for Advancing Translational Sciences (NCATS), 2019)
Records with an inconclusive call do not appear. Calls of active or inactive are those of the source. The call rests on the fitted dose curve; in most records, active means well fitted inhibition curve with a large enough effect; inconclusive means small, poorly fitted or top-dose-only effect; inactive means no such curve, though single readings can be large or run the other way.

What follows are compounds tested against N-terminal Xaa-Pro-Lys N-methyltransferase 1 (Homo sapiens) (UniProt Q9BV86) (assay: qHTS Assay for Inhibitors of N-terminal methyltransferase 1 (NTMT1): ThioGlo3 Assay Confirmatory Screen, Round 1.). Settings: NTMT1 SAHH-coupled ThioGlo3 fluorescence, 30 min; series mostly up to 56.8 µM; activity change, negative = inhibition: at the top concentration.
Procedure, shortened: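 Human NTMT1 at 125 nM was preincubated 1 min at room temperature with compounds at various concentrations or 1 uM RCC1-6 control. Substrate mix (100 uM SAM, 10 uM SAHH, 15 uM ThioGlo3) was added, and fluorescence (Ex 340/Em 450 nm) was read at start and after 30 min, normalized to background.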
Further: nearly all actives have a fitted effect of over 80% in size.
Potency means the concentration at half of the fitted maximal effect.
Wherever activity change, negative = inhibition is given: 0% is about no effect.

N-terminal Xaa-Pro-Lys N-methyltransferase 1 (Homo sapiens), sequence (Q9BV86 whole entry, looked up): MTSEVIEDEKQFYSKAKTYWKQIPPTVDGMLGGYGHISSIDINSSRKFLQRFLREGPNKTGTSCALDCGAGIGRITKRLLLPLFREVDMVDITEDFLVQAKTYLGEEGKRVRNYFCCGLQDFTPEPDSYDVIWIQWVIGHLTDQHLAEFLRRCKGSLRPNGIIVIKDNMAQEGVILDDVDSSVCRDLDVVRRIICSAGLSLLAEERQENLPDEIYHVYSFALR

SMILES | activity change, negative = inhibition | Potency
O=C(Nc1ncnc2c1ncn2[C@@H]1O[C@@H]2COP(=O)(O)O[C@H]2[C@H]1O)c1ccccc1 | 20.2% (inactive) | –
CNc1ncnc2c1ncn2[C@@H]1O[C@H](CO)[C@@H](O)[C@@H]1O | 7.42% [at 27.4 µM] (inactive) | –
CCCCC#Cc1nc(NC)c2ncn([C@@H]3O[C@H](CO)[C@@H](O)C3O)c2n1 (some centres undefined) | – | 8.57 µM (active)
COc1cc2c(NC3CCN(C)CC3)cc(N3CCCCN(C)CC3)cc2cc1OCCOCCN(C)C | – | 27.1 µM (active)
COc1cc2c(NC3CCN(C(C)C)CC3)nc(N3CCCN(C4CCCCC4)CC3)nc2cc1OCCCN1CCCC1 | – | 24.1 µM (active)
CNC(=O)[C@H]1O[C@H](n2cnc3c(NCc4cccc(I)c4)nc(Cl)nc32)[C@@H](O)[C@@H]1O | 12.8% (inactive) | –
O=c1[nH]cnc2c1ncn2C1O[C@H](CO)[C@@H](O)[C@H]1O (some centres undefined) | 19.8% (inactive) | –
C=C1O[C@@](CO)(n2cnc3c(N)ncnc32)[C@H](O)[C@@H]1O | -25.4% (inactive) | –
CNc1nc(N2CCN(C)CC2)nc2cc(OC)c(OC)cc12 | – | 24.1 µM (active)
COc1cc2c(NC3CCN(C)CC3)nc(N3CCCN(C)CC3)nc2cc1OCCCCCN | – | 24.1 µM (active)
Nc1ncnc2c1ncn2C1C[C@H](O)[C@@H](CO)O1 (some centres undefined) | -9.06% (inactive) | –
CNCCCOc1cc2nc(N3CCCN(C)CC3)nc(NC3CCN(C)CC3)c2cc1OC | – | 24.1 µM (active)
Nc1nc(Cl)nc2c1ncn2[C@@H]1O[C@H](COP(=O)(O)OP(=O)(O)OP(=O)(O)O)C(O)[C@H]1O (some centres undefined) | – | 21.5 µM (active)
COc1cc2nc(N3CCCN(C)CC3)nc(N3CCN(C)CC3)c2cc1OC | – | 8.57 µM (active)
